The list is not random: actives were taken first. Their share in the collection is about 0.84%.
SRC1 TRFRET art – counter-screen for PPARgamma SRC-1 recruitment agonists: TR-FRET artefact. TR-FRET detection artefact counter-screen, emission ratio; hits give high values. TR-FRET ratio at 8 µM. actives 0.34% (n = 99,000). AID 1051; in the data active = TR-FRET ratio above about 2300
PPARg SRC2 recr – agonists of SRC-2 recruitment by human PPARgamma; actives 0.34% (n = 200,000); activation, % at 8 µM; P37231; PPARgamma LBD-SRC-2 recruitment, biochemical; in the data active = activation above about 22%;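 note: 0% = vehicle and 100% = reference agonist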
Target sequence (P37231 whole entry, looked up, the tested form may be a part): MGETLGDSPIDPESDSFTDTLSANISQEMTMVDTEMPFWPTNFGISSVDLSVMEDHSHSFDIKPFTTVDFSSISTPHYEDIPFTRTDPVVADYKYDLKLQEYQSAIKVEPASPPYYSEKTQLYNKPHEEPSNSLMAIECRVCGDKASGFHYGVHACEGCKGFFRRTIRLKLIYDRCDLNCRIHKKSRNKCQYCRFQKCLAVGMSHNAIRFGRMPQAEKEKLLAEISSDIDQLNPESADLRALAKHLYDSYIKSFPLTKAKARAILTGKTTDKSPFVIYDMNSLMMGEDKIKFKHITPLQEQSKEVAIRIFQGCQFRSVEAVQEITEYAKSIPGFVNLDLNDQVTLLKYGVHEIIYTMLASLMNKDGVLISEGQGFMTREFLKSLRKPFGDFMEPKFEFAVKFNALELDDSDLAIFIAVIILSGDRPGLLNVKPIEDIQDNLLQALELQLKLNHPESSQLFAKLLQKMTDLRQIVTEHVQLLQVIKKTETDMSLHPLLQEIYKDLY
TR-FRET SRC-2 ct – counter-screen for PPARgamma SRC-2 recruitment agonists: TR-FRET artefact; hits give high values; TR-FRET ratio at 8 µM; actives 0.4% (n = 200,000); AID 1049
PPARg SRC-1 ag – agonists of human PPARgamma SRC-1 coactivator recruitment; P37231; actives 0.41% (n = 200,000); activation, % at 8 µM; PPARgamma-SRC-1 coactivator recruitment biochemical assay; AID 631; in the data active = activation above about 19%;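 note: 0% = DMSO and 100% = reference agonist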
PPARg SRC3 recr – promotes SRC-3 coactivator recruitment by human PPARgamma. actives 0.26% (n = 200,000). activation, % at 8 µM. biochemical PPARgamma/SRC-3 coactivator recruitment assay. P37231. AID 731; in the data active = activation above about 23%;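 note: 0% = DMSO and 100% = reference agonist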
SRC3 TRFRET art – flags TR-FRET format artefacts in PPARgamma SRC-3 recruitment agonist screen; TR-FRET artefact counter-screen, PPARgamma/SRC-3 format; hits give high values; TR-FRET ratio at 8 µM; actives 0.39% (n = 99,000)
* marks the source's active call; other numbers are inactive results; . = not tested or not shown. Cut-off read from the data, not from the text of the source, unless noted: active = TR-FRET ratio above about 2000; inactive = the rest.

SMILES	SRC1 TRFRET art	PPARg SRC2 recr	TR-FRET SRC-2 ct	PPARg SRC-1 ag	PPARg SRC3 recr	SRC3 TRFRET art
Cc1c(C(=O)c2ccc([N+](=O)[O-])cc2)c(=O)n(C)c(=O)n1C	1745	3	1451	3	-1	1402
Cc1ccc(NC(=O)CSc2nnc(-c3ccc(S(=O)(=O)N4CCCC4)cc3)o2)cc1C	.	-11	1464	21*	1	.
Cc1onc(-c2ccccc2Cl)c1C(=O)Nc1nn[nH]n1	1628	5	1475	0	-5	1461
COc1ccc(Cn2c(-c3ccc(C)cc3)nc3c(c(=O)c4ccccc4n3C)c2=O)cc1	2030	29*	2131*	4	0	1508
COc1ccc2c(c1OC)C(=O)N1N=C(c3ccc(O)cc3)CC21 (configuration not stated)	.	-2	1571	6	12	.
CCOc1ccc(N=C2NN=C(c3cc(C)n(CC4CCCO4)c3C)CS2)cc1 (configuration not stated)	1953	3	1711	22*	2	1828
CN1/C(=C\C(=O)COC(=O)Cn2nnc(-c3ccccc3)n2)C(C)(C)c2ccccc21	.	9	2474*	10	5	.
Cc1ccc(NC(=O)c2sc3nc(C)nc(N4CCN(c5ccccn5)CC4)c3c2C)c(C)c1	3496*	-3	2163*	4	-2	2659*
COc1ccc(-c2cc(C(F)F)n3ncc(C(=O)N4CCCc5ccccc54)c3n2)cc1	1529	-3	1419	-4	26*	1947
Cc1csc(NC(=O)CSc2nnc(NC(=O)C3CC(=O)N(c4ccccc4)C3)s2)n1 (configuration not stated)	2325*	15	1627	2	6	1413
CC(=O)c1c(C)nn(CC(O)COc2ccc3ccccc3c2)c1C (configuration not stated)	1771	2	1481	1	1	1559
COc1cc(-c2nnc(SCC(=O)N3c4ccccc4Sc4ccccc43)o2)cc(OC)c1OC	.	-3	1583	2	7	.
CCCc1cc(=O)[nH]c(SCC(=O)N(C)Cc2ccccc2)n1	.	9	1409	3	5	.
CCCN1CCN(C(=S)Nc2ccccc2C(F)(F)F)CC1	1782	-3	1617	-4	-4	1558
CC1=NNC(=O)C1CCC(=O)N/N=C(\C)c1ccccc1 (configuration not stated)	1740	-1	1390	0	2	1476
O=C(CSc1nnc(-c2ccc(F)cc2)c2ccccc12)Nc1cccc(Cl)c1	2670*	4	2527*	4	5	3308*
COc1ccc(-n2c(SCC(=O)NNC(=O)c3ccccc3C)nnc2-c2ccncc2)cc1	.	3	1350	-5	-10	.
CCn1c(=O)n(CCOC)c(=O)c2c3c(sc21)CCCC3	.	3	1709	5	-3	.
O=C(NCc1ccc2c(c1)OCO2)Nc1ccc2nsnc2c1	2198	67*	2378*	12	13	1791
O=C(CO/N=C/c1ccc(OC(F)F)cc1)NC1CCCCCC1	2016	6	1556	0	0	1754
Cc1cc(-c2nnc(CCC(=O)NC(C)c3ccc(F)cc3)o2)no1 (configuration not stated)	1719	7	1651	3	2	1702
N/C(=N\OC(=O)COc1ccc2ccccc2c1Br)c1ccccn1	2360*	20	1993*	8	11	2027
Cc1ccc(OCCn2cc(C(=S)N3CCCC3)c3ccccc32)cc1C	.	2	2180*	16	9	.
O=C(NNC(=O)C1CC(c2cccs2)=NO1)NC1CCCCC1 (configuration not stated)	2087	8	1566	5	0	1634
Cc1nnc2sc(-c3ccc(NC(=O)c4ccc(-c5ccc(Cl)cc5Cl)o4)cc3)nn12	.	-9	1494	19*	-1	.
SMILES	SRC1 TRFRET art	PPARg SRC2 recr	TR-FRET SRC-2 ct	PPARg SRC-1 ag	PPARg SRC3 recr	SRC3 TRFRET art
COc1ccccc1CN(C)C(=O)c1ccc2c(c1)NC(=O)CS2	.	8	1488	-4	48*	.
CCN(CC)C(=O)CSc1nc2ncccc2[nH]1	.	10	1315	6	32*	.
COc1cccc(C2=NCCc3cc4c(cc32)OCO4)c1OC	1702	5	1481	2	1	1576
c1ccc(-n2ncc3c2ncn2nc(-c4ccco4)nc32)cc1	.	47*	2763*	12	15	.
CC(=O)Nc1ccc(NC(=O)/C=C/c2ccccc2)cc1	2103	4	1730	3	5	1660
COC(=O)c1cccc(NC2CC(=O)N(c3ccc(OC)c(OC)c3)C2=O)c1 (configuration not stated)	2727*	6	1810	18	5	1521
CC(=O)c1c(C)[n+]([O-])c2ccc3c(non3O)c12	1946	7	1981*	7	-1	1809
CCOc1ccc(NC2OC(CO)C(O)C(O)C2O)c([N+](=O)[O-])c1 (configuration not stated)	1826	12	1700	12	6	1709
O=C(COc1ccc(Br)cc1CNCCCN1CCOCC1)Nc1ccccc1	1719	10	1425	7	2	1588
Cc1nnc(SCC(=O)NC2CCCCC2C)s1 (configuration not stated)	1707	3	1487	-2	-1	1746
Cc1c(C(=O)Nc2c(F)cccc2F)sc2ncnc(N3CCN(c4ccccc4)CC3)c12	2137	5	1813	4	3	2183*
O=C(NCCc1c[nH]c2ccccc12)c1cnccn1	1618	5	1442	-8	-4	1592
COC(=O)c1ccc(C(=O)OC)c(NC(=O)C(C)(C)C)c1	3181*	9	1765	46*	0	1496
COc1ccc(C(=O)CSc2nnc(-c3ccc(S(=O)(=O)N4CCOCC4)cc3)o2)cc1	.	-3	1617	25*	-8	.
O=C(CSc1nnc2c3ccccc3c3ccccc3c2n1)Nc1ccccc1	.	6	1585	64*	13	.
O=C(Nc1ccc(N2CCOCC2)cc1)Nc1ccc2nsnc2c1	2437*	11	1863	7	9	1642
Cc1cc(NC(=O)C2C3C(=O)N(CCC(C)C)C(C(=O)NCc4ccccc4)C34C=CC2(C)O4)no1 (configuration not stated)	.	-2	1567	7	-1	.
CCCSc1ncnc2c1oc1ccccc12	.	2	1525	7	4	.
Cc1ccc(C2(c3noc(CN4CCC(c5ccncc5)CC4)n3)CCCC2)cc1	1878	3	1867	5	0	1787
Cc1ccc(OCC(=O)NNC(=O)C(=O)NC(C)(C)C)cc1	2454*	7	1515	21*	7	1508
O=C(CSc1nc2cc(Cl)ccc2c(=O)n1Cc1ccco1)Nc1ccc(S(=O)(=O)N2CCOCC2)cc1	2098	-3	2029*	6	6	2505*
C/C(=N\Nc1nc2ccccc2s1)c1ccc(Br)s1	2044	3	1493	23*	3	1556
